# Experimental data as given in article PMC7862700, “An all-to-all approach to the identification of sequence-specific readers for epigenetic DNA modifications on cytosine”.
# Columns and labels:
# Assay in all cases: DAPPL (digital affinity profiling via proximity ligation, sequencing); 10 mM Tris-HCl pH 7.5, 50 mM NaCl, 1 mM DTT, 4% glycerol, room temperature, 30 min; GST-TFs on glutathione beads, 16-mer random dsDNA library, 0.1% formaldehyde crosslink after washing; high values mean tight binding
# FLI1 = biological target: T1, FLI1 (Homo sapiens, UniProt Q01543 1-452); settings: protein: recombinant; tags: N-terminal GST; dsDNA, one strand shown
# T1 sequence: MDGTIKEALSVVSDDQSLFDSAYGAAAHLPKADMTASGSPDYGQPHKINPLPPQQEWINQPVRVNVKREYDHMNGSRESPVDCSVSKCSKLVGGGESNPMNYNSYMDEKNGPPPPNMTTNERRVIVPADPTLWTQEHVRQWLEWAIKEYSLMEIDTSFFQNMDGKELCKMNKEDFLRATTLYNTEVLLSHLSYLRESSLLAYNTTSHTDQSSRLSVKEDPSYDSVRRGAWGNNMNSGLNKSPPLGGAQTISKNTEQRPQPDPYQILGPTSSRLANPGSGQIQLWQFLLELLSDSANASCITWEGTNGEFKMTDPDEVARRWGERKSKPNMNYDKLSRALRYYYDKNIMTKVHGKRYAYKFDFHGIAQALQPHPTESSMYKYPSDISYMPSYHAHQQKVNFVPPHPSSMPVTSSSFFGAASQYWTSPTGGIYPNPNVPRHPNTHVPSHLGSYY
# Outline: (§1)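 Yeast served to express human transcription factors as GST fusions, which were then captured on glutathione beads and labelled with DNA barcodes. Pooled with a tag-only sample, they were incubated with 200 nmole of a 16-mer random double-stranded DNA library for 30 min at room temperature in Tris/NaCl/DTT/glycerol buffer, washed, crosslinked with 0.1% formaldehyde, ligated by proximity, amplified by PCR and sequenced. Dividing each hexamer's read frequency for a factor by its frequency for the tag-only sample gives the binding signal.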
# ELK1 = biological target: T2, ELK1 (Homo sapiens, UniProt P19419 1-428); settings: protein: recombinant; tags: N-terminal GST; dsDNA, one strand shown
# T2 sequence: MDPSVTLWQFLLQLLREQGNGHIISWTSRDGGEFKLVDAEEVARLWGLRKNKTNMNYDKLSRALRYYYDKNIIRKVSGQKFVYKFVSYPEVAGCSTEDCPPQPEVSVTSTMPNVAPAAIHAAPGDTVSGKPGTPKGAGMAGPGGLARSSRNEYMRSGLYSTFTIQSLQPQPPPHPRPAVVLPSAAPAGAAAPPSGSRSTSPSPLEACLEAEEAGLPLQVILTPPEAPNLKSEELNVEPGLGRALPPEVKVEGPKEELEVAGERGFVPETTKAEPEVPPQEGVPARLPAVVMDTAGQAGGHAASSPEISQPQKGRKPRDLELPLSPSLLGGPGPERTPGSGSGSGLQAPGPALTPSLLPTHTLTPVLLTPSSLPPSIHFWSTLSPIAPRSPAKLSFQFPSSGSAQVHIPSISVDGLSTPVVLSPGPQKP
# Outline: as §1
# GABPA = biological target: T3, GABPA (Homo sapiens, UniProt Q06546 1-454); settings: protein: recombinant; tags: N-terminal GST; dsDNA, one strand shown
# T3 sequence: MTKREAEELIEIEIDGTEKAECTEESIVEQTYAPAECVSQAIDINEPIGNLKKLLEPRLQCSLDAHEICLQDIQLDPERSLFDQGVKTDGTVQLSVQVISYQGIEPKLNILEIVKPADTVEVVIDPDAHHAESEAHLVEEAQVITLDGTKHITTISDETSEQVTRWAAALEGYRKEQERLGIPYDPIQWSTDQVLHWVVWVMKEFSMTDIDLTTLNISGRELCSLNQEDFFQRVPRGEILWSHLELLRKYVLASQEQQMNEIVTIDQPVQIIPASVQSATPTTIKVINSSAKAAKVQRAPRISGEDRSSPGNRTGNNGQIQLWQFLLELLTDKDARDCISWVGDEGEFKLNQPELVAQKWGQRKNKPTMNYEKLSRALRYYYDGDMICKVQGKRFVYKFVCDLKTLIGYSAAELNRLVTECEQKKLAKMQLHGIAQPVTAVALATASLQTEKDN
# Outline: as §1
# ERG = biological target: T4, ERG (Homo sapiens, UniProt P11308 1-479); settings: protein: recombinant; tags: N-terminal GST; dsDNA, one strand shown
# T4 sequence: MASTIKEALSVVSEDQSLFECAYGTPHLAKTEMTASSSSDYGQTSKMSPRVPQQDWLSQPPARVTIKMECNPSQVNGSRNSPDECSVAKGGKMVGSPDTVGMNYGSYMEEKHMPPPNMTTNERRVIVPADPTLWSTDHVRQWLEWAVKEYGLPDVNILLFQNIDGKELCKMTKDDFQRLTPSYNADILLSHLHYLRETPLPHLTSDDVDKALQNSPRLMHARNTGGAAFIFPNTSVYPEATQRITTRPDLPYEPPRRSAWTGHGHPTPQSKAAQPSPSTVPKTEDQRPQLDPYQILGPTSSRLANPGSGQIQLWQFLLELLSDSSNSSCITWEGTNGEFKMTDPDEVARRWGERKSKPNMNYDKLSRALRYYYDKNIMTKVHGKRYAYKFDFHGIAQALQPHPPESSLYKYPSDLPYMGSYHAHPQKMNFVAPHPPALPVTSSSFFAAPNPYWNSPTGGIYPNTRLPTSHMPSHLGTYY
# Outline: as §1
# ELF1 = ELF1 (Homo sapiens, UniProt P32519 1-619); settings: protein: recombinant; tags: N-terminal GST; dsDNA, one strand shown
# Outline: as §1
# EHF = biological target: T5, EHF (Homo sapiens, UniProt Q9NZC4 1-300); settings: protein: recombinant; tags: N-terminal GST; dsDNA, one strand shown
# T5 sequence: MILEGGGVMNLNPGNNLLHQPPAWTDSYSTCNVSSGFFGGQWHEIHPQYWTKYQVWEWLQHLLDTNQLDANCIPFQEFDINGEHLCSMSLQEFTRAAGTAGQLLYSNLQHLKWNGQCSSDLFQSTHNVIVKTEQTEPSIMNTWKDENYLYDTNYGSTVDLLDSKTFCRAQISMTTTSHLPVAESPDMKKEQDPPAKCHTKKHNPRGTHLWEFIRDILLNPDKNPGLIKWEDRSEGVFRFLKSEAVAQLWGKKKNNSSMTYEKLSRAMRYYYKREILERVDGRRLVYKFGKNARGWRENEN
# Outline: as §1
# SPI1 = SPI1 (Homo sapiens, UniProt P17947 1-270); settings: protein: recombinant; tags: N-terminal GST; dsDNA, one strand shown
# Outline: as §1
# SPIB = SPIB (Homo sapiens, UniProt Q01892 1-262); settings: protein: recombinant; tags: N-terminal GST; dsDNA, one strand shown
# Outline: as §1
# ELK3 = biological target: T6, ELK3 (Homo sapiens, UniProt P41970 1-407); settings: protein: recombinant; tags: N-terminal GST; dsDNA, one strand shown
# T6 sequence: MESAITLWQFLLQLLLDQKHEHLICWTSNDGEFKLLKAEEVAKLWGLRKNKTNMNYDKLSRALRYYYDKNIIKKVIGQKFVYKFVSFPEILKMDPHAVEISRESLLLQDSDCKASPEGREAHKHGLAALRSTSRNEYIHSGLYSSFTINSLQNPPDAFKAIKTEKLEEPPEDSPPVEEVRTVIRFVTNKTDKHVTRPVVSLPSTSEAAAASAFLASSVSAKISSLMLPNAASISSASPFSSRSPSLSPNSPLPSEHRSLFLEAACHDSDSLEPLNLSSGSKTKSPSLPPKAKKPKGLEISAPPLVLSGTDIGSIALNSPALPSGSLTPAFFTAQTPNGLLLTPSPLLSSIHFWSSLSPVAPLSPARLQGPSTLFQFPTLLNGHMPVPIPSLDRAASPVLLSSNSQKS
# Outline: as §1
# FEV = biological target: T7, FEV (Homo sapiens, UniProt Q99581 1-238); settings: protein: recombinant; tags: N-terminal GST; dsDNA, one strand shown
# T7 sequence: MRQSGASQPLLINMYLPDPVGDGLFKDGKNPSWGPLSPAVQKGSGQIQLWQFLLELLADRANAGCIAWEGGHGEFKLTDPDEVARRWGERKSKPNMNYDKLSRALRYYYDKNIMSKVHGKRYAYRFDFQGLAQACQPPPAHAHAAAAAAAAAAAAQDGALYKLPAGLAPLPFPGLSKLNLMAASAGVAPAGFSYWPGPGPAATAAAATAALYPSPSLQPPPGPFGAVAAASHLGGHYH
# Outline: as §1
# ETV5 = ETV5 (Homo sapiens, UniProt P41161 1-510); settings: protein: recombinant; tags: N-terminal GST; dsDNA, one strand shown
# Outline: as §1
# HSF1 = HSF1 (Homo sapiens, UniProt Q00613 1-529); settings: protein: recombinant; tags: N-terminal GST; chain copies: 3; dsDNA, one strand shown
# Outline: as §1
# SPIC = biological target: T8, SPIC (Homo sapiens, UniProt Q8N5J4 1-248); settings: protein: recombinant; tags: N-terminal GST; dsDNA, one strand shown
# T8 sequence: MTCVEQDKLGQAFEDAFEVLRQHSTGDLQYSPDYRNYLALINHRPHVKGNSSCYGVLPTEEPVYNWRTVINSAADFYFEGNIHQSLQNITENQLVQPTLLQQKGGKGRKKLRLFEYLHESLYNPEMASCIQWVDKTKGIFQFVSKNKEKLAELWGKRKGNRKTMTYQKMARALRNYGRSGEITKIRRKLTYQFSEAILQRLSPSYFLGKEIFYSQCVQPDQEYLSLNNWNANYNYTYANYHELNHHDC
# Outline: as §1
# ELF4 = ELF4 (Homo sapiens, UniProt Q99607 1-663); settings: protein: recombinant; tags: N-terminal GST; dsDNA, one strand shown
# Outline: as §1
# ELK4 = biological target: T9, ELK4 (Homo sapiens, UniProt P28324-2 1-405); settings: protein: recombinant; tags: N-terminal GST; dsDNA, one strand shown
# T9 sequence: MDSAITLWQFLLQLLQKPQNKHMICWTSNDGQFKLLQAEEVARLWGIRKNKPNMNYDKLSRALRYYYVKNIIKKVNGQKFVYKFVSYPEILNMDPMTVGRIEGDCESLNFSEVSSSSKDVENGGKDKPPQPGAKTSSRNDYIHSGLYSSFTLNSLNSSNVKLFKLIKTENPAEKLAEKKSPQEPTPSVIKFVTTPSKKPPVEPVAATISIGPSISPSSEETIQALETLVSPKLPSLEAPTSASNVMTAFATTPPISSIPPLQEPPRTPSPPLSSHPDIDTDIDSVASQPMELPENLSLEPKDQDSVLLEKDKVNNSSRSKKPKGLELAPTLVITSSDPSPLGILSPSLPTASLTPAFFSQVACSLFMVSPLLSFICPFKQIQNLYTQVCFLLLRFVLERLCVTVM
# Outline: as §1
# ETV2 = biological target: T10, ETV2 (Homo sapiens, UniProt O00321 1-342); settings: protein: recombinant; tags: N-terminal GST; dsDNA, one strand shown
# T10 sequence: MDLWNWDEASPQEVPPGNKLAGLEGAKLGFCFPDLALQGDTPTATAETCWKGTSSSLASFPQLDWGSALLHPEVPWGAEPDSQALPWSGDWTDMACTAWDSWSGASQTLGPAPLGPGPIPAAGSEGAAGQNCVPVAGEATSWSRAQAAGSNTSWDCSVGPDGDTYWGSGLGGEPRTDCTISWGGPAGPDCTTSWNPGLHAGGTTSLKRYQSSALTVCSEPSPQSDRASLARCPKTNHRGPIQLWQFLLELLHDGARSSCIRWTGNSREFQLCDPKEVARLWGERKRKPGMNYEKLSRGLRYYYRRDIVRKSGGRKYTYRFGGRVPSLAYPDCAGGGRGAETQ
# Outline: as §1
# ELF3 = biological target: T11, ELF3 (Homo sapiens, UniProt P78545 1-371); settings: protein: recombinant; tags: N-terminal GST; dsDNA, one strand shown
# T11 sequence: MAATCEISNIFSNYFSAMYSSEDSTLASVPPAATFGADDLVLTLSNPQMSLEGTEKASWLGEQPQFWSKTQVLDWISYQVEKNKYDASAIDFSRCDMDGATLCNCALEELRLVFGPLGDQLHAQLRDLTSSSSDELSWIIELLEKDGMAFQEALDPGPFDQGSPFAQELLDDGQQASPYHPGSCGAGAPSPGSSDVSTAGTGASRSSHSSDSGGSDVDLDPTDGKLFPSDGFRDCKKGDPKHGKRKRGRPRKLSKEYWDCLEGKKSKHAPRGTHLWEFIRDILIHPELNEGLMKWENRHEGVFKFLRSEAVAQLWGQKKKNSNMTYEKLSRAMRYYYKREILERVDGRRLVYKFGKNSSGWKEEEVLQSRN
# Outline: as §1
# CRX = CRX (Homo sapiens, UniProt O43186 1-299); settings: protein: recombinant; tags: N-terminal GST; dsDNA, one strand shown
# Outline: as §1
# ETV1 = ETV1 (Homo sapiens, UniProt P50549 1-477); settings: protein: recombinant; tags: N-terminal GST; dsDNA, one strand shown
# Outline: as §1
# Chain of CRX (O43186 whole entry): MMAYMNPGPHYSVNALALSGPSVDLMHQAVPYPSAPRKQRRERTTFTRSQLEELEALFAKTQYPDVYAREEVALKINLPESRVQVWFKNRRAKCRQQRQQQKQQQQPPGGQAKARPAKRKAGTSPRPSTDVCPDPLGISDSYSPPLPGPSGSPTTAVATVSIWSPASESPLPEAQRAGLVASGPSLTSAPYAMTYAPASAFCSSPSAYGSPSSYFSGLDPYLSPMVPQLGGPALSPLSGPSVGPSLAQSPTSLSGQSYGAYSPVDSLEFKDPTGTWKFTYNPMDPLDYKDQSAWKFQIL
# Chain of HSF1 (Q00613 whole entry): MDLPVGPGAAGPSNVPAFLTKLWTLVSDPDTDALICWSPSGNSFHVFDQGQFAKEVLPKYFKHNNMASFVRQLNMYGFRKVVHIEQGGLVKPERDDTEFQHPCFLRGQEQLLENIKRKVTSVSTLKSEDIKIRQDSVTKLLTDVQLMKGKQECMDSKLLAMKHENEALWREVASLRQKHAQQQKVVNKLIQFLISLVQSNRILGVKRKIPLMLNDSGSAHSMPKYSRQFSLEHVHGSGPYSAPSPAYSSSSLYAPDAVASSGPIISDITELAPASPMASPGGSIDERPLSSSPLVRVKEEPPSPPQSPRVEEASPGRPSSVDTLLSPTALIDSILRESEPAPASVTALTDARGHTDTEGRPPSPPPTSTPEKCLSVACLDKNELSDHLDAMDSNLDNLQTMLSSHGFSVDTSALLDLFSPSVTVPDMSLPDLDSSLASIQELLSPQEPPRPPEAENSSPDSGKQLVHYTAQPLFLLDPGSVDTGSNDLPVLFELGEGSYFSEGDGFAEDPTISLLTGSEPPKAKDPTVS
# Chain of ELF1 (P32519 whole entry): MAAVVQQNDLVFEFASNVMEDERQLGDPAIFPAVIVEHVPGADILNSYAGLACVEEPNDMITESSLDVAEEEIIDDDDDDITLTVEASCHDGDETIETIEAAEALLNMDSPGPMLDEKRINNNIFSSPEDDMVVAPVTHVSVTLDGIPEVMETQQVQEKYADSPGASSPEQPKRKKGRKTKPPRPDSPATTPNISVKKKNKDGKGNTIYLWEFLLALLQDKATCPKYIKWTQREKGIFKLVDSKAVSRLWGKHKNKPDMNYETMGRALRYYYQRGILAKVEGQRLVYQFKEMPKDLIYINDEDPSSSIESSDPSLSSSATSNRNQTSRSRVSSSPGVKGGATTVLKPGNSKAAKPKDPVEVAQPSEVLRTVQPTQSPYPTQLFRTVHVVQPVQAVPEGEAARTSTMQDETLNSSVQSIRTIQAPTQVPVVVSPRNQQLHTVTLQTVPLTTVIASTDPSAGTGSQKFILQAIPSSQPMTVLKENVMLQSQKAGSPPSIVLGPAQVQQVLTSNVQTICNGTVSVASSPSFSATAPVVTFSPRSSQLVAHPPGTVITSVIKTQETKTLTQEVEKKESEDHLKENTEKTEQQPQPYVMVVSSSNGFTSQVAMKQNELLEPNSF
# Chain of ETV5 (P41161 whole entry): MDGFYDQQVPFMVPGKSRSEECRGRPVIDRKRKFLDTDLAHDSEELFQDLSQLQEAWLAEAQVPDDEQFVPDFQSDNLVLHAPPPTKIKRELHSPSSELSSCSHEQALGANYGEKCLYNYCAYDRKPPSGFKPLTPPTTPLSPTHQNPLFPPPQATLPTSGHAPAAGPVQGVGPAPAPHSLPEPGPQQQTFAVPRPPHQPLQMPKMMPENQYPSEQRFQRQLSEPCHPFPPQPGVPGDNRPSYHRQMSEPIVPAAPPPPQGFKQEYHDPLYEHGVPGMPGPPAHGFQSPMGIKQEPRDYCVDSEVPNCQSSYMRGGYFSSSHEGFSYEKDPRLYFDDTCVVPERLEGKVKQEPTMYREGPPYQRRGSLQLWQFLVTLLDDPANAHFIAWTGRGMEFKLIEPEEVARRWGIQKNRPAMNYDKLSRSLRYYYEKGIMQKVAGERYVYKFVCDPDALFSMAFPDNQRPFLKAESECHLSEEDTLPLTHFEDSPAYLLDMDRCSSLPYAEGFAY
# Chain of SPIB (Q01892 whole entry): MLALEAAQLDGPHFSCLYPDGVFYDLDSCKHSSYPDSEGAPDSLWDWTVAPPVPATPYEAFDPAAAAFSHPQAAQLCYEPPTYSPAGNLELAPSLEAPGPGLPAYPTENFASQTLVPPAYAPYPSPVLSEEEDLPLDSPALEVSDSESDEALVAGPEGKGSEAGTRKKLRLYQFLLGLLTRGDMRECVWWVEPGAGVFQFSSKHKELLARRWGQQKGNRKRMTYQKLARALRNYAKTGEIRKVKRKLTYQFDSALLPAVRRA
# Chain of ETV1 (P50549 whole entry): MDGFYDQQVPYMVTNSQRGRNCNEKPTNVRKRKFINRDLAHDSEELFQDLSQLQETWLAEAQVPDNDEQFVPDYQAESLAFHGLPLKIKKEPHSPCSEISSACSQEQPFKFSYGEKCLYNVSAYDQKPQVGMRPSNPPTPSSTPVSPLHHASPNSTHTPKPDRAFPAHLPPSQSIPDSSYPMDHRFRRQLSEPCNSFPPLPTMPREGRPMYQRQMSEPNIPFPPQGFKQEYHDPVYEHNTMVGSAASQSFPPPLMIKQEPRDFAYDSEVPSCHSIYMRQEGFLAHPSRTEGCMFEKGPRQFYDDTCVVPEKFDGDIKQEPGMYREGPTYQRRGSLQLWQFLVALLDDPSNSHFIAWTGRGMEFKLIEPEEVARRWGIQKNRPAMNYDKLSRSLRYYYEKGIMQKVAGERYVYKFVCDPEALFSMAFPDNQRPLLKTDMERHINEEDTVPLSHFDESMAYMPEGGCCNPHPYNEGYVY
# Chain of ELF4 (Q99607 whole entry): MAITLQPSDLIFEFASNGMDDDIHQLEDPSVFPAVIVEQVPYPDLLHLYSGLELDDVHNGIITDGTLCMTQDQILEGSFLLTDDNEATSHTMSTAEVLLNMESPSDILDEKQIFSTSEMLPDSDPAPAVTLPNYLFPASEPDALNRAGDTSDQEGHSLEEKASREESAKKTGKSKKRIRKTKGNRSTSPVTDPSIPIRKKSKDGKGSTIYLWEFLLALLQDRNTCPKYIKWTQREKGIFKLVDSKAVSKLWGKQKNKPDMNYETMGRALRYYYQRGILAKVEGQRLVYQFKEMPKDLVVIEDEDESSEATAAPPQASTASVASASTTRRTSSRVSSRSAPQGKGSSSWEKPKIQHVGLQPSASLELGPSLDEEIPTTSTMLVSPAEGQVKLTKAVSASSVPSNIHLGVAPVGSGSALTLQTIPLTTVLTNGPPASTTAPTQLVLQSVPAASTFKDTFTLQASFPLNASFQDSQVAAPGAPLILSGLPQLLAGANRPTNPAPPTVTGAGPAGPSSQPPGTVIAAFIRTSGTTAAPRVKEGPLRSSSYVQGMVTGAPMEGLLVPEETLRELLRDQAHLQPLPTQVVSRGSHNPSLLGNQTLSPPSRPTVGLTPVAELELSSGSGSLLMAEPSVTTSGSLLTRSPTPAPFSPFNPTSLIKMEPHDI
sequence,measurement,setting,value
TCACTT,binding signal,FLI1,"1.56 fold enrichment (6-mer frequency, TF over GST control)"
same,binding signal,ELK1,"1.78 fold enrichment (6-mer frequency, TF over GST control)"
same,binding signal,GABPA,"1.52 fold enrichment (6-mer frequency, TF over GST control)"
same,binding signal,ERG,"1.8 fold enrichment (6-mer frequency, TF over GST control)"
same,binding signal,ELF1,"1.66 fold enrichment (6-mer frequency, TF over GST control)"
same,binding signal,EHF,"1.67 fold enrichment (6-mer frequency, TF over GST control)"
same,binding signal,SPI1,"2.11 fold enrichment (6-mer frequency, TF over GST control)"
same,binding signal,SPIB,"1.82 fold enrichment (6-mer frequency, TF over GST control)"
same,binding signal,ELK3,"1.69 fold enrichment (6-mer frequency, TF over GST control)"
same,binding signal,FEV,"1.99 fold enrichment (6-mer frequency, TF over GST control)"
same,binding signal,ETV5,"1.75 fold enrichment (6-mer frequency, TF over GST control)"
same,binding signal,HSF1,"1.14 fold enrichment (6-mer frequency, TF over GST control)"
same,binding signal,SPIC,"1.62 fold enrichment (6-mer frequency, TF over GST control)"
same,binding signal,ELF4,"1.74 fold enrichment (6-mer frequency, TF over GST control)"
same,binding signal,ELK4,"1.74 fold enrichment (6-mer frequency, TF over GST control)"
same,binding signal,ETV2,"1.72 fold enrichment (6-mer frequency, TF over GST control)"
same,binding signal,ELF3,"1.62 fold enrichment (6-mer frequency, TF over GST control)"
same,binding signal,CRX,"1.23 fold enrichment (6-mer frequency, TF over GST control)"
same,binding signal,ETV1,"1.67 fold enrichment (6-mer frequency, TF over GST control)"
